Source: PubChem BioAssay (EPA / NIEHS)
The source made the active and inactive calls. How the source made its calls: active means hit-call score of the fitted dose curve at least 0.9, where 1 is the maximum; inactive means score below 0.9.

The compounds below were run on X-box binding protein 1 (XBP1), XBP1 (gene 7494) (assay: LTEA_HepaRG_XBP1: Life Technologies and Expression Analysis (LTEA) Assay for X-box binding protein 1 (XBP1) using HepaRG (AID 2283540)). Conditions: mRNA level, 48 h; actives raise or lower the signal.
Summary of the method: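 XBP1 transcript by qRT-PCR (housekeeping-normalized: ACTB, GAPDH, POLR2A) after 48 h chemical treatment of HepaRG cells, 8-point half-log series topping at 100 uM, vehicle 0.5% DMSO. Gain and loss of signal fitted relative to DMSO.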

outcome, inactive:
COc1cccc(-c2ccc(/C=C\CN3CCCCCC3)cc2Cl)c1
CC[C@H]1CC[C@H](NCc2cc3c(cc2OC)[C@H]2C[C@H]2C(=O)N3C)[C@H](c2ccccc2)N1
CCCCCCCCO
Fc1ccccc1[C@@H](F)COC1CCC(Nc2ncnc3[nH]ncc23)CC1 (stereo partly drawn)
CNCc1ccc(NC(=O)c2c[nH]c3c2C(=O)CCC3)cc1
O=c1[nH]c2ccc(S(=O)CCN3CCC(Cc4ccc(F)cc4)CC3)cc2o1 (stereo not drawn)
CCOC(=O)c1ccc(C2CCC(NC[C@H](O)COc3ccc(O)c(NS(C)(=O)=O)c3)CC2)cc1 (stereo partly drawn)
CCN(C(=O)c1cc(C)cc(OC[C@H](C)Nc2ccncc2)c1)C(C)C
Cc1ccc(O)cc1
CNS(=O)(=O)c1cc(C(=O)N2CCC(CCN3C4CCC3CC(n3c(C)nc5ccccc53)C4)(c3cccc(F)c3)CC2)c(Cl)cc1F (stereo not drawn)
CC(C)CCO
CCCCC(CC)COC(=O)CCCCCCCCC(=O)OCC(CC)CCCC (stereo not drawn)
CN(C)c1ccc(Cc2ccc(N(C)C)cc2)cc1
CCNc1ccccc1
CCn1nc(Cc2ccccc2)cc1C1CCN(C[C@H]2C[C@H](N(C)[C@@H](C(=O)O)C(C)C)C[C@@H]2c2cccc(F)c2)CC1
CC(C)CCCCCCOC(=O)c1ccc(C(=O)OCCCCCCC(C)C)c(C(=O)OCCCCCCC(C)C)c1
CC(C)=CCC/C(C)=C/CO
CC(=O)c1ccc2c(c1)[C@H](NC(=O)c1ccc(F)cc1)[C@@H](O)C(C)(C)O2
